Screening results from PubChem BioAssay.
Sampled rows, rich in hits. Any-hit rate of the full collection: about 8%.
SW480 rereplic – A quantitative high throughput screen for small molecules that induce DNA re-replication in SW480 colon adenocarcinoma cells; hit rate 1.8% among 340,000; SW480 DNA re-replication, Hoechst DNA content imaging, 48 h; Potency, µM (titrated, usually from 46.1 µM), for inactives: at the top dose re-replication activation, actives largely listed as activators; also: % of control where 0% means no effect; nearly all actives have a fitted effect of over 55% in size
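Compounds, transferred as 23 nL by pin tool, were incubated with cells for 48 hr; DNA content per nucleus was then quantified by Hoechst staining and fluorescence plate imaging.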
HT1080-NT tox – qHTS for induction of synthetic lethality in tumor cells producing 2HG: qHTS for the HT-1080-NT fibrosarcoma cell line; Potency, µM (series often up to 46.1 µM), for inactives: top-dose activity, negative = less viability, actives largely listed as cytotoxic; HT-1080-NT fibrosarcoma viability, CellTiter-Glo ATP luminescence, 48 h; hit rate 1.6% among 360,000; AID 686970, 2013;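 also: NT is the 2HG producing partner of a matched IDH1 knockdown line; 0% = DMSO-treated cells and -100% = media-only wells without cells; nearly all actives have a fitted effect of over 55% in size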
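A 48-hour cytotoxicity screen used HT-1080-NT cells plated 2 hours before compound delivery. ATP-based CellTiter-Glo luminescence measured viability, normalized to DMSO and no-cell controls.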
MCF10A rerep – A quantitative high throughput screen for small molecules that induce DNA re-replication in MCF 10a normal breast cells; MCF 10A DNA re-replication, Hoechst nuclear intensity, 48 h; Potency, µM (highest dose often 46.1 µM), without a hit: top-dose activity, positive = re-replication, usual class: activators; hit rate 2.9% among 350,000; also: % of control where 0% means no effect; nearly all actives have a fitted effect of over 50% in size
HT1080 IDH1KD tx – qHTS for induction of synthetic lethality in tumor cells producing 2HG: qHTS for the HT-1080-IDH1KD cell line. hit rate 2% among 360,000. Potency, µM (doses to about 46.1 µM), without a hit: top-dose activity, negative = toxicity, usual class: cytotoxic. HT-1080 IDH1 knockdown viability, ATP luminescence, 48 h;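 also: 0% = DMSO wells and -100% = cell-free medium wells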
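Assay cells: HT-1080 with IDH1 knockdown, 750 per well, RPMI/5% FBS. Exposure: 48 h at 37 °C following 2 h pre-incubation. Read: CellTiter-Glo luminescence; fitted concentration-response, curve class assigned.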
KB-3-1 cytotox – qHTS assay for MDR1-selective chemotherapeutics: Primary screen using the parental adenocarcinoma cell KB-3-1; hit rate 1.4% among 400,000; Potency, µM (top dose mostly 46.1 µM), hits mostly cytotoxic; KB-3-1 viability, CellTiter-Glo ATP luminescence, 72 h; also: % is scaled to controls: 0 for no effect and ±100 for the full control effect; nearly all actives have a fitted effect of over 60% in size
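Luminescent ATP read-out (CellTiter-Glo) measures survival of drug-naive KB-3-1 cells after 72 h compound exposure at 37 °C. Titration series was screened from lowest to highest concentration, with DMSO vehicle plates as background controls.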
KB-V1 MDR tox – qHTS assay for MDR1-selective chemotherapeutics: Primary screen using the drug-selected MDR subline cells KB-V1. Potency, µM (doses to about 46.1 µM), usual class: cytotoxic. KB-V1 MDR cells viability, CellTiter-Glo, 72 h. hit rate 3.4% among 400,000. AID 1347076, 2019; also: % is scaled to controls: 0 for no effect and ±100 for the full control effect; nearly all actives have a fitted effect of over 60% in size
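qHTS viability screen in drug-selected KB-V1 MDR cells: 72 h compound treatment at 37 degrees C, ATP luminescence end point.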
An asterisk follows results filed as active; i = inactive; ? = inconclusive; . = not tested or not shown; [ ] = dose if it differs, or a comment. Calls follow the shape of the dose curve; as a rule, active = well fitted curve in the direction sought with a large enough effect; inconclusive = small, poorly fitted or top-dose-only effect, or another doubt; inactive = no such curve, though single readings can be large; an effect the other way counts as inactive or inconclusive. Potency is read from the fitted curve at half-maximal effect.

SMILES | SW480 rereplic | HT1080-NT tox | MCF10A rerep | HT1080 IDH1KD tx | KB-3-1 cytotox | KB-V1 MDR tox
Cc1nnc(OCc2nc3ccccc3n2C)c2ccccc12 | 1% | -2% | -9% | 1% | ? | 9.2µM*
Cc1ccc(C)c(Cn2c(C3CC(=O)N(c4ccccc4C)C3)nc3ccccc32)c1 (stereo not drawn) | . | . | . | . | i | i
CC(C)OCCCNC(=O)C(=O)Nc1ccc2nc3n(c(=O)c2c1)CCCCC3 | . | . | . | . | i | i
O=C(C1CCN(c2ncnc3c2nc2n3CCCCC2)CC1)N1CCN(c2cccc(Cl)c2)CC1 | 0% | ? | -5% | -28% | ? | i
O=C(Nc1ccc2c(c1)OCO2)N1CCN(C/C=C/c2ccccc2)CC1 | 14% | -4% | 15% | -21% | i | 21µM*
CC(C)Oc1ccccc1C1CC(=O)Nc2cc3c(cc21)OCCO3 (stereo not drawn) | 1.6µM* | 1µM* | ? | 0.71µM* | ? | ?
CC(=O)c1ccc(NC(=O)C2CCCN(c3ncnc4c3nc3n4CCCCC3)C2)cc1 (stereo not drawn) | -10% | 2% | 14% | 8% | i | i
CC(=O)c1cccc(NC(=O)c2ccc3c(c2)CCCC3)c1 | -6% | -2% | -38% | -2% | i | ?
Cc1ccc(CNC(=O)C2CCCN(S(=O)(=O)c3cccc4nsnc34)C2)cc1 (stereo not drawn) | . | . | . | . | i | i
Nc1ccc(-c2cc(NC=O)c3ncc(-c4cccc(C(F)(F)F)c4)n3c2)cn1 | . | -8% | . | -26% | i | i
CCOc1ccc(-c2nn(-c3ccccc3)cc2C2NC(=O)NC(C)=C2C(=O)OC(C)C)cc1 (stereo not drawn) | . | . | . | . | ? | i
COc1ccc(CCn2c(=N)c(C(=O)NCC3CCCO3)cc3c(=O)n4ccccc4nc32)cc1OC (stereo not drawn) | ? | -19% | 3% | -4% | i | i
CCOC(=O)c1c(C)[nH]c(C(=O)OCC(=O)Nc2cc(C)ccc2OC)c1C | -14% | -2% | ? | 0% | i | ?
Cc1cc(Br)ccc1OCC(=O)N(Cc1nc(-c2ccccc2)no1)C(C)C | ? | -1%[9.24 µM] | 18µM* | -22% | ? | i
CCN(CC)c1ccc(NC(=O)c2cnn(-c3ccccc3)c2-n2cccc2)c(C)c1 | . | . | . | . | ? | i
COc1cccc(CNCc2ccc(OC)c3ccccc23)c1OC | 13% | ? | 1% | ? | i | i
O=C(c1ccc(Cl)cc1)c1c[nH]c(C(=O)NNc2cccc(Cl)n2)c1 | ? | 23µM* | ? | ? | i | i
COc1ccc(OC)c(Nc2nc(N)nc(-c3cc4ccccc4o3)n2)c1 | ? | -28% | ? | 2%[9.24 µM] | ? | 15µM*
N#CCc1nc2c3c4c(sc3ncn2n1)CCCC4 | 3% | 3% | 3% | 3% | 2.3µM* | ?
CCc1nn(CC(=O)NCCc2ccc(OC)c(OC)c2)c(=O)c2cc3occc3n12 | . | . | . | . | i | i
CCCC(c1nnnn1Cc1ccco1)N1CCN(c2cc(Cl)ccc2C)CC1 (stereo not drawn) | 2% | -9% | 25µM* | ? | ? | ?
COc1cc(S(=O)(=O)Nc2cccc(C)c2)ccc1NC(=O)c1cccnc1 | -59% | -2% | ? | -8% | ? | 21µM*
COc1cc(NC(=O)CSc2nc3ncccc3o2)cc(OC)c1 | . | . | . | . | i | i
CCC1=C(CC2NCCc3ccccc32)CC2c3cc(OC)c(OC)cc3CCN2C1 (stereo not drawn) | ? | ? | ? | 6.5µM* | 6.5µM* | ?
Cc1ccc(Oc2ccccc2/C=C2\SC(=O)N(C)C2=O)cc1 | ? | -29% | 5% | -17% | i | 16µM*
SMILES | SW480 rereplic | HT1080-NT tox | MCF10A rerep | HT1080 IDH1KD tx | KB-3-1 cytotox | KB-V1 MDR tox
CCCC(=O)NC1=C(Cl)C(=O)c2ccccc2C1=O | 6.5µM* | ? | ? | 7.3µM* | ? | ?
O=C(O)C(c1ccccc1)N1C(=O)c2cccc3cccc(c23)C1=O (stereo not drawn) | -1% | -3% | 3% | -9% | i | i
Cc1ccc(S(=O)(=O)Nc2cc3c(cc2NCc2ccccc2)n(C)c(=O)n3C)c(C)c1 | . | . | . | . | i | ?
Fc1cccc(-c2nnn3c2nc(NC2CCCCC2)c2ccccc23)c1 | . | . | . | . | i | i
CCSc1nc(CC)c2c(c1C#N)CCCC2 | 0.52µM* | -3% | -4% | 14% | i | i
CCNc1ccc(Br)cc(C(=O)/C=C/c2ccc(Cl)cc2)c1=O | ? | ? | 13µM* | ? | 16µM* | 18µM*
C=C1CCC(O)C2(C)CCC3C(C)C(=O)OC3C12O (stereo not drawn) | -10% | 6% | -2% | 5% | i | i
COc1cc(Cl)c(C)cc1NC(=O)c1cc(CN2CCOCC2)on1 | . | . | . | . | i | i
CCc1cccc(C)c1NC(=O)Cn1c(=O)cc(C(F)(F)F)c2c(C)nn(C)c21 | . | . | . | . | i | i
COc1ccc(CNc2nc3ccccc3n2CCN2CCCCC2)c(OC)c1 | 0% | -13% | 19% | -25% | i | 18µM*
CCOC(=O)N1CCN(Cc2nc3c(c(=O)n(C)c(=O)n3C)n2CCCc2ccccc2)CC1 | 9% | -7% | -1% | -4% | ? | 9.2µM*
Cc1ccc(C2=N/C(=C\c3ccc(F)cc3)C(=O)N2)cc1 | 15µM* | -1% | ? | -7% | i | i
CCn1c(SCC(=O)Nc2ccc(Cl)cc2)nc2nc3c(cc2c1=O)CCCC3 | ? | 2% | 14% | 6% | i | 0.52µM*
CCOc1ccc(OCC)c(NC(=O)CN2CCN(c3cccc(C)c3)CC2)c1 | ? | -4% | ? | -5% | ? | i
O=S(=O)(c1cccs1)N1CCN(CCOc2ccc(Cl)cc2)CC1 | -14% | -9% | 10% | -15% | ? | ?
COc1ccc(/C=C\C(=O)O[C@@H]2C(O)C(O[C@@H]3OC(C)[C@H](O[C@@H]4OCC(O[C@H]5O[C@H](CO)[C@@H](O)C(O)C5O)C(O)C4O)C(O)C3O)[C@H](OC(=O)[C@]34CCC(C)(C)C[C@@H]3C3=CCC5[C@@]6(C)CC(O)C(O[C@@H]7OC(CO)C(O)[C@H](O)[C@H]7O)[C@@](C)(C(=O)O)C6CC[C@@]5(C)[C@]3(CO)CC4)O[C@H]2C)cc1 (stereo partly drawn) | 1% | ? | 27% | 21µM* | i | i
Cc1oc(-c2ccc(Cl)cc2)nc1CS(=O)CC(=O)NCCCN1CC(C)CC(C)C1 (stereo not drawn) | ? | 16µM* | 6% | ? | i | i
COc1ccc(C(=O)/C=C/c2cccs2)c(OC(=O)c2cccc([N+](=O)[O-])c2)c1 | 25% | -1% | ? | -2% | 7.3µM* | i
CCOCCCNC(=O)Cn1cnc2sc(C)c(S(=O)(=O)N3CCN(c4ncccn4)CC3)c2c1=O | 5.2µM* | 2% | 3% | -2% | i | i
